The values below come from the supplement of paper PMC10011410.

± gives the standard deviation of the averaged measurements.

This assay deals with AmpC beta-lactamase (E. coli). As to the kind of experiment: AmpC inhibition relative to DMSO; higher = more inhibition. In a few lines:
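Percent inhibition was calculated against solvent-only wells. Each value is the mean of four technical replicates, taken from rates read as absorbance at 482 nm over 5 min after nitrocefin addition and background-subtracted against enzyme-free wells. Before nitrocefin went in, compounds (4, 11, 33 and 100 μM) sat with 5 nM E. coli AmpC β-lactamase for 5 min at RT in 50 mM sodium phosphate, pH 7.0, 1.0% DMSO, with or without 0.01% Triton X-100.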

The mark [1] stands for this setting: 4 µM, detergent: 0.01% Triton X-100.
Setting [2] is: 11 µM, detergent: 0.01% Triton X-100.
Where [3] appears, read: 33 µM, detergent: 0.01% Triton X-100.
[4] abbreviates: 100 µM, detergent: 0.01% Triton X-100.
Where [5] appears, read: 100 µM, detergent: no detergent.

For `O=C(NNS(=O)(=O)c1ccccc1)c1cc(-c2ccnnc2)ccc1F`, the AmpC inhibition under setting [1] came to 9.2 ± 1.8%; the AmpC inhibition (4 µM, detergent: no detergent) came out at 2.19 ± 10%; the AmpC inhibition under setting [2] is 3.76 ± 1.8%; the AmpC inhibition (11 µM, detergent: no detergent) was 16.9 ± 8%; the AmpC inhibition under setting [3] worked out at 3.27 ± 1.3%; the AmpC inhibition (33 µM, detergent: no detergent) was 5.35 ± 1.6%. Further, the AmpC inhibition under setting [4] worked out at 12.2 ± 5.5% and the AmpC inhibition under setting [5] was 11.9 ± 7.5%.

On to `O=C(NNS(=O)(=O)c1ccccc1F)c1cc(F)cc(-c2ccccn2)c1`, for which the AmpC inhibition runs as follows: under setting [1], 10.7 ± 1.2%; (4 µM, detergent: no detergent) 1.11 ± 11%; under setting [2], 5.78 ± 2.7%; (11 µM, detergent: no detergent) 8.02 ± 4.7%; under setting [3], -0.0162 ± 1.5%; (33 µM, detergent: no detergent) 4.81 ± 1.3%. Besides, the AmpC inhibition reads like this: under setting [4], 0.832 ± 4.9%; under setting [5], 5.91 ± 3.5%.

Consider `COc1ccc(/C(Cl)=C(\C=O)c2ccc(OC)cc2)cc1`, for which the AmpC inhibition under setting [1] turned out to be 2.6 ± 2.4%; the AmpC inhibition (4 µM, detergent: no detergent) was found to be 17.8 ± 21%; the AmpC inhibition under setting [2] stood at 4.97 ± 1.2%; the AmpC inhibition (11 µM, detergent: no detergent) came out at 3.2 ± 5.5%; the AmpC inhibition under setting [3] worked out at 1.35 ± 3.3%; the AmpC inhibition (33 µM, detergent: no detergent) was -9.16 ± 9.6%. The AmpC inhibition under setting [4] was -4.79 ± 8.1% and the AmpC inhibition under setting [5] stood at 1.57 ± 3.4%.

For `CNC(=O)Nc1ccc2c(c1)[C@@]1(CC2)OC(=O)N(CC(=O)N(Cc2ccc(F)cc2)[C@@H](C)C(F)(F)F)C1=O`, the AmpC inhibition is 9.1 ± 0.37% under setting [1]; 2.44 ± 8.2% (4 µM, detergent: no detergent); 6.71 ± 1% under setting [2]; 7.48 ± 3.8% (11 µM, detergent: no detergent); -0.0601 ± 2.8% under setting [3]; -5.13 ± 2% (33 µM, detergent: no detergent). In addition, the AmpC inhibition by setting is: under setting [4], -4.9 ± 5.7%; under setting [5], -1.81 ± 4.7%.

As for `CCCCCCCCCCCCCCCc1cccc(O)c1C(=O)O`, the AmpC inhibition is 6.97 ± 5.3% under setting [1]; 25.7 ± 18% (4 µM, detergent: no detergent); 6.87 ± 8.5% under setting [2]; 97.15 ± 0.48% (11 µM, detergent: no detergent); 5.05 ± 6.1% under setting [3]; 100 ± 3.9% (33 µM, detergent: no detergent). Further, the AmpC inhibition is 7.84 ± 4% under setting [4] and 99.49 ± 0.71% under setting [5].

As to `CCCCCCCc1ccc(CCc2cccc(O)c2C(=O)O)cc1`, the AmpC inhibition was 1.37 ± 5% under setting [1]; -4.68 ± 3.5% (4 µM, detergent: no detergent); 8.12 ± 2.9% under setting [2]; 61 ± 10% (11 µM, detergent: no detergent); 9.04 ± 3.8% under setting [3]; 97.2 ± 1.9% (33 µM, detergent: no detergent). Also, the AmpC inhibition is, setting by setting: under setting [4], 8.27 ± 3.7%; under setting [5], 99.4 ± 1.4%.

In the case of `C=C1C(=O)O[C@H](CCC)[C@H]1C(=O)O`, the AmpC inhibition was 0.817 ± 3% under setting [1]; 2.33 ± 5.5% (4 µM, detergent: no detergent); 3.75 ± 2.7% under setting [2]; -0.423 ± 6.2% (11 µM, detergent: no detergent); 0.478 ± 2.6% under setting [3]; -0.772 ± 6.7% (33 µM, detergent: no detergent). The AmpC inhibition under setting [4] was 2.9 ± 2% and the AmpC inhibition under setting [5] came out at 0.697 ± 4.5%.

Consider `Cl.Cl.O=C(O)Cn1nnc(-c2ccc(CN(CCCCOc3ccc(CN4CCCC4)cc3)CCc3ccccc3)cc2)n1`, for which the AmpC inhibition under setting [1] amounted to 7.51 ± 5.3%; the AmpC inhibition (4 µM, detergent: no detergent) was -18.8 ± 5%; the AmpC inhibition under setting [2] came to 6.13 ± 8.3%; the AmpC inhibition (11 µM, detergent: no detergent) is -17.6 ± 4.2%; the AmpC inhibition under setting [3] was 3.69 ± 2.6%; the AmpC inhibition (33 µM, detergent: no detergent) was -26.9 ± 12%. The AmpC inhibition runs as follows: under setting [4], 11 ± 6.5%; under setting [5], 5.89 ± 17%.

With `CCCCCCCCCCCC1=C(O)C(=O)C=C(O)C1=O`, the AmpC inhibition was 8.62 ± 5.2% under setting [1]; -3.71 ± 8% (4 µM, detergent: no detergent); 2.92 ± 1.7% under setting [2]; 17.5 ± 8.6% (11 µM, detergent: no detergent); 3.12 ± 4.7% under setting [3]; 60.9 ± 17% (33 µM, detergent: no detergent). Moreover, the AmpC inhibition turned out to be 5.91 ± 2.8% under setting [4] and 92.1 ± 5.4% under setting [5].

Turning to `COc1cc(/C=C/c2cc(/C=C/c3ccc(O)c(OC)c3)n(-c3ccc(C(=O)[O-])cc3)n2)ccc1O.[Na+]`, the AmpC inhibition under setting [1] is 1.31 ± 3%; the AmpC inhibition (4 µM, detergent: no detergent) was -4.8 ± 14%; the AmpC inhibition under setting [2] was determined as 2.98 ± 1.9%; the AmpC inhibition (11 µM, detergent: no detergent) was -29.6 ± 5.8%; the AmpC inhibition under setting [3] worked out at 4.87 ± 2.2%; the AmpC inhibition (33 µM, detergent: no detergent) is -38.3 ± 23%. For the same compound, the AmpC inhibition was 2.96 ± 6% under setting [4] and -2.93 ± 15% under setting [5].

For `O=C1C(Cl)=C(NCCN2CCOCC2)C(=O)c2ncccc21`, the AmpC inhibition is, setting by setting: under setting [1], 8.96 ± 3%; (4 µM, detergent: no detergent) 0.538 ± 7%; under setting [2], 5.66 ± 0.9%; (11 µM, detergent: no detergent) 0.224 ± 2.9%; under setting [3], 5.99 ± 7.4%; (33 µM, detergent: no detergent) -1.42 ± 2.1%. Also, the AmpC inhibition is, setting by setting: under setting [4], 6.05 ± 2%; under setting [5], -4.13 ± 5.6%.

Take `Cc1cc(-c2ccccc2)cc(C(=O)NNS(=O)(=O)c2ccccc2)c1F`: the AmpC inhibition under setting [1] came to 10.3 ± 2.6%; the AmpC inhibition (4 µM, detergent: no detergent) was found to be 7.83 ± 8%; the AmpC inhibition under setting [2] is 6.24 ± 2.3%; the AmpC inhibition (11 µM, detergent: no detergent) was 9.5 ± 7%; the AmpC inhibition under setting [3] is 1.15 ± 3%; the AmpC inhibition (33 µM, detergent: no detergent) stood at 15 ± 4.6%. Further, the AmpC inhibition under setting [4] was determined as 8.19 ± 9.7% and the AmpC inhibition under setting [5] is 53.4 ± 7.8%.

For `COC1=CC=C(S(=O)(O/N=C2C=C(C(C(C)=C\2)=O)C)=O)C=C1`, the AmpC inhibition reads like this: under setting [1], 2.45 ± 1.2%; (4 µM, detergent: no detergent) -3.63 ± 5.6%; under setting [2], 6.48 ± 2.3%; (11 µM, detergent: no detergent) 3.85 ± 1.5%; under setting [3], 6.35 ± 3.8%; (33 µM, detergent: no detergent) 0.996 ± 9.5%. Moreover, the AmpC inhibition is 8.37 ± 3.3% under setting [4] and -1.7 ± 3.7% under setting [5].
